Data on six compounds can be found in PubChem BioAssay (NCATS).

In assay [1] the target is Estrogen receptor (Homo sapiens) (UniProt P03372). Put plainly: qHTS assay for small molecule antagonists of estrogen receptor alpha signaling (AID 588513; active means well fitted curve in the direction sought with a large enough effect in the signal ratio, with a control signal flat, not every such curve was filed as active; inconclusive means small, poorly fitted or top-dose-only effect, or effect the other way, or a change in a side signal; inactive means no such curve, though single readings can be large or run the other way; the % refers to the signal ratio; further: potency means the concentration at half of the fitted maximal effect). The procedure, abridged: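 Beta-lactamase reporter, antagonist mode, HEK 293 GripTite cells; 0.5nM E2 stimulus, 18 h, 37 C; CCF4 dye 2 h RT; fluorescence. IC50 and efficacy from Hill fits, normalized to E2 and DMSO.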
Sequence of Estrogen receptor (Homo sapiens) (P03372 whole entry, looked up): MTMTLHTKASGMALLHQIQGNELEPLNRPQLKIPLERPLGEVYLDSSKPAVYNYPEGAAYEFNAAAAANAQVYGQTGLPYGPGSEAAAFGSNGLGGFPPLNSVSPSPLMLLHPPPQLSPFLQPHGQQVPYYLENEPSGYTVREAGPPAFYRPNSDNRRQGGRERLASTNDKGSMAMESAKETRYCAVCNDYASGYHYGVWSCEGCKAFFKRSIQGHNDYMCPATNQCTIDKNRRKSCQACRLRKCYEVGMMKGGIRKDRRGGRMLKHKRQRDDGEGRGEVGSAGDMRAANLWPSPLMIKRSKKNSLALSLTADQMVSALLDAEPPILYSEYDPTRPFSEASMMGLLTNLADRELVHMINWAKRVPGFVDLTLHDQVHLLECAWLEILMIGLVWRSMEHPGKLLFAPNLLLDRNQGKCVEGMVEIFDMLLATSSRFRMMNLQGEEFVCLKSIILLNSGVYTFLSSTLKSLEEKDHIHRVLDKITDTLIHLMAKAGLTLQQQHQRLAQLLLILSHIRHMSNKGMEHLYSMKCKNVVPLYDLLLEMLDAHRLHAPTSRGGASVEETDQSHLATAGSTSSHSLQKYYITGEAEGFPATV

Assay [2] shares this target. Put plainly: qHTS assay for small molecule agonists of estrogen receptor alpha signaling (AID 588514).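 Further: 0% = vehicle only and 100% = reference agonist; nearly all actives have a fitted effect of over 70% in size.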 Put shortly:
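EC50 and efficacy came from Hill fits of beta-lactamase reporter signal (CCF4 dye, 2 h at room temperature) scaled between DMSO and 20 nM 17-beta-estradiol. Agonist mode: HEK293 ER-alpha-UAS-bla cells in charcoal/dextran-stripped serum medium, 18 h compound exposure at 37 C.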

The target in assay [3] is Peroxisome proliferator-activated receptor gamma (Homo sapiens) (UniProt P37231). Description: qHTS assay for small molecule agonists of peroxisome proliferator-activated receptor gamma signaling (AID 588536; active means well fitted curve in the direction sought with a large enough effect in the signal ratio, with a control signal flat, not every such curve was filed as active; inconclusive means small, poorly fitted or top-dose-only effect, or effect the other way, or a change in a side signal; inactive means no such curve, though single readings can be large or run the other way; the % refers to the signal ratio;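 further: 0% = DMSO basal wells and 100% = rosiglitazone at 2 µM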). Put shortly:
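This is an agonist-mode beta-lactamase reporter assay in HEK293 PPAR-gamma-UAS-bla cells with 1% charcoal/dextran FBS. Compound titrations ran 16 h at 37 C before CCF4 detection. EC50 and efficacy are Hill fits scaled to 2 uM rosiglitazone (100%) and DMSO basal.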

The target is the same in assay [4]. Description: qHTS assay for small molecule antagonists of peroxisome proliferator-activated receptor gamma signaling (AID 588537; active means well fitted inhibition curve with a large enough effect in the signal ratio, with a control signal flat, not every such curve was filed as active; inconclusive means small, poorly fitted or top-dose-only effect, or effect the other way, or a change in a side signal; the % refers to the signal ratio;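 further: reporter cells co-stimulated with 50 nM rosiglitazone agonist during compound treatment; % of control where 0% means no effect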). Put shortly:
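Compounds are tested as concentration series for inhibition of rosiglitazone-driven (50 nM) reporter expression in GeneBLAzer PPAR-gamma-UAS-bla HEK293 cells. After 16 h at 37 C, CCF4 substrate is added for 2 h at room temperature and blue/green fluorescence is measured.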

Assay [5] addresses Vitamin D3 receptor (Homo sapiens) (UniProt P11473). Description: qHTS assay for small molecule antagonists of vitamin D receptor signaling (AID 588541). Further: potency means the concentration at half of the fitted maximal effect. The procedure, abridged: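 VDR-UAS-bla HEK293T cells (2000/well, 2% charcoal-stripped FBS) were treated with titrated compounds plus 1-alpha,25-dihydroxyvitamin D3 (50 nM or 3 nM final) for 16 h at 37 C. CCF4 beta-lactamase fluorescence was read; Hill fits gave IC50.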

For assay [6] the target is unchanged. Description: qHTS assay for small molecule agonists of vitamin D receptor signaling (AID 588543).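 Further: 0% = DMSO basal and 100% = reference agonist control.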 Put shortly:
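β-lactamase reporter, VDR-UAS-bla HEK293T, agonist mode. Cells plated 5 h at 37 °C, compound titration 16 h at 37 °C, CCF4 dye 2 h RT, ratio 460/530 nm. Hill fit → EC50, efficacy vs 50 nM 1α,25-(OH)2D3.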

In assay [7] the target is Retinoic acid receptor RXR-alpha (Homo sapiens) (UniProt P19793). Description: qHTS assay for small molecule agonists of retinoid X receptor alpha signaling (AID 588544).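 Further: 0% = DMSO basal wells and 100% = reference agonist.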
Sequence of Retinoic acid receptor RXR-alpha (Homo sapiens) (P19793 whole entry, looked up): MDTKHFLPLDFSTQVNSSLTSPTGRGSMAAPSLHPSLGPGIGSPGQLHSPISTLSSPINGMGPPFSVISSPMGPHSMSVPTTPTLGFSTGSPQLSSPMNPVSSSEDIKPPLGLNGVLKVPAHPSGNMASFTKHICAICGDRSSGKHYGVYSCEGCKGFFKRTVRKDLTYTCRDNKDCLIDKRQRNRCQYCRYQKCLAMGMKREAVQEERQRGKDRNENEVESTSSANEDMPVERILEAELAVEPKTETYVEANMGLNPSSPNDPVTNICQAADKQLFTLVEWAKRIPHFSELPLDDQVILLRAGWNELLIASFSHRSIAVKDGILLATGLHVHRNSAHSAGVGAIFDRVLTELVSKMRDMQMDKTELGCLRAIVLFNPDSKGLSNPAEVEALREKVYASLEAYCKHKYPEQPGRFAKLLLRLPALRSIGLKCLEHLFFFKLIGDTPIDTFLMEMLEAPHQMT
Assay [8] addresses Thyroid hormone receptor beta (Homo sapiens) (UniProt P10828). Put plainly: qHTS assay for small molecule agonists of thyroid hormone receptor beta signaling (AID 588545). The procedure, abridged:
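In this cell-based screen, titrated compounds act on HEK 293 cells held in medium with 2% charcoal/dextran FBS, NEAA and pyruvate for 18 hrs at 37 C. Responses are expressed relative to T3 (10 nM) as 100% and basal DMSO as 0%.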

Assay [9] is described as follows: qHTS assay for small molecule antagonists of retinoid X receptor alpha signaling (AID 588546; active means well fitted inhibition curve with a large enough effect in the signal ratio, with a control signal flat, not every such curve was filed as active; inconclusive means small, poorly fitted or top-dose-only effect, or effect the other way, or a change in a side signal; inactive means no such curve, though single readings can be large or run the other way; the % refers to the signal ratio;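 further: cells stimulated with 9-cis-retinoic acid as agonist; on the % scale 0 is the no-effect control and ±100 the full control effect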). Particulars: HEK293T RXRa-UAS-bla, beta-lactamase ratio, antagonist mode; measured here: W530 green channel, cytotoxicity proxy. Put shortly:
(§1)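 Beta-lactamase reporter inhibition, read as CCF4 fluorescence ratio (ex 405, em 460/530 nm) after 2 h at RT. HEK293T UAS-bla cells, 2500/well, were stimulated with 9-cis-RA at 500 or 100 nM final alongside test compound for 18 h at 37 C.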

Assay [10] deals with Retinoic acid receptor RXR-alpha (Homo sapiens) (UniProt P19793). The assay is described as above. Conditions: HEK293T RXRa-UAS-bla, beta-lactamase ratio, antagonist mode. Put shortly: as §1
The target of assay [11] is Thyroid hormone receptor beta (Homo sapiens) (UniProt P10828). Put plainly: qHTS assay for small molecule antagonists of thyroid hormone receptor beta signaling (AID 588547; active means well fitted inhibition curve with a large enough effect in the signal ratio, with a control signal flat, not every such curve was filed as active; inconclusive means small, poorly fitted or top-dose-only effect, or effect the other way, or a change in a side signal; the % refers to the signal ratio;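 further: cells stimulated with 0.4 nM T3 agonist during compound exposure; series mostly up to about 77 µM; on the % scale 0 is the no-effect control and ±100 the full control effect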). Particulars: TR-UAS-bla HEK293, beta-lactamase ratio, antagonist mode, 18 h. The procedure, abridged: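 TR-UAS-bla GripTite HEK293 cells in 2% charcoal/dextran FBS medium were preincubated 4 h at 37 C, given compound (0.59 nM to 92 uM) plus 0.4 nM T3 (final) for 18 h, then CCF4 for 2 h at RT; Hill fit gave IC50.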
Sequence of Thyroid hormone receptor beta (Homo sapiens) (P10828 whole entry, looked up): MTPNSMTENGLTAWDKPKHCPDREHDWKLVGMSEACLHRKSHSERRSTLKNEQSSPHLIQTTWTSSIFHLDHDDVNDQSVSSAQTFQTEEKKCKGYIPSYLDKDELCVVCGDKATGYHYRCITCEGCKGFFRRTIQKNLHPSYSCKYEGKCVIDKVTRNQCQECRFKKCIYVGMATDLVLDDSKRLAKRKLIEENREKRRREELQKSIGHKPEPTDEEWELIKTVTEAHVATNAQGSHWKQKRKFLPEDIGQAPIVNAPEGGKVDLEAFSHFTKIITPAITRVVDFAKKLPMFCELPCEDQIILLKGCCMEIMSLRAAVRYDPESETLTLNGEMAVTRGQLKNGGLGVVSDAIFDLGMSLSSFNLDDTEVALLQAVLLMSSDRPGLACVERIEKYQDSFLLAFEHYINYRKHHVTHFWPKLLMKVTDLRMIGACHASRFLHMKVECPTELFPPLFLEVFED

A short description of assay [12]: qHTS assay for small molecule activators of the p53 signaling pathway (AID 651743; active means well fitted activation curve with a large enough effect in the signal ratio, not every such curve was filed as active; inconclusive means small, poorly fitted or top-dose-only effect, or a change in a side signal; the % refers to the signal ratio; further: series mostly up to about 92 µM; % of control where 0% means no effect). Particulars: HCT-116 p53RE-bla, beta-lactamase FRET ratio, 16 h; activation: stronger effect = higher value. The procedure, abridged: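 Agonist-mode quantitative HTS in HCT-116 cells carrying a p53-response-element beta-lactamase reporter; 16 h compound treatment at 37 C, then FRET substrate loading for 2 h at room temperature and fluorescence read.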

The nature of assay [13]: qHTS assay for environmental chemicals that activate the Aryl hydrocarbon Receptor (AhR) signaling pathway (AID 651777; active means well fitted curve in the direction sought with a large enough effect; inconclusive means small, poorly fitted or top-dose-only effect, or another doubt; inactive means no such curve, though single readings can be large; an effect the other way counts as inactive or inconclusive; further: % of control where 0% means no effect; nearly all actives have a fitted effect of over 15% in size). Particulars: 1A2-DRE human hepatoma cells, luciferase, 24 h; activation: stronger effect = higher value. The procedure, abridged:
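Quantitative HTS in stably transfected human liver-derived cells whose luciferase gene sits downstream of the CYP1A2 promoter and dioxin response element. After 24 hr exposure at 37 C, One-Glo luminescence was measured.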

Assay [14] deals with Peroxisome proliferator-activated receptor alpha (Homo sapiens) (UniProt Q07869). Put plainly: qHTS assay for small molecule agonists of the peroxisome proliferator-activated receptor alpha (PPARalpha) signaling pathway (AID 651778; active means well fitted curve in the direction sought with a large enough effect; inconclusive means small, poorly fitted or top-dose-only effect, or another doubt; inactive means no such curve, though single readings can be large; an effect the other way counts as inactive or inconclusive; further: % of control where 0% means no effect). Conditions: PathHunter PPARalpha complementation, chemiluminescence, 6 h; max response: stronger effect = higher value. The procedure, abridged:
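Cells plated at 2,000/well and held overnight at 37 C, 5% CO2, then compound added by pin tool for 6 hr; after PathHunter detection reagent and 60 min at room temperature, chemiluminescence from enzyme complementation was read.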

A short description of assay [15]: qHTS assay for small molecule agonists of the antioxidant response element (ARE) signaling pathway measured by Nrf2-dependant transcriptional activity (AID 720636; active means well fitted curve in the direction sought with a large enough effect in the repeat runs; inconclusive means weak or mixed curves; inactive means no such curve, though single readings can be large; an effect the other way counts as inactive or inconclusive; further: potency means the concentration at half of the fitted maximal effect; on activation: % of control where 0% means no effect). Put shortly: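 Quantitative HTS format in HepG2 cells stably expressing an ARE-luciferase reporter; 16 hr compound treatment at 37 C, luciferase signal detected with ONE-Glo.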
Assay [16] in a line: qHTS assay for small molecule agonists of the antioxidant response element (ARE) signaling pathway measured by Nrf2-dependant transcriptional activity - cell viability counter screen (AID 720653; active means well fitted curve in the direction sought with a large enough effect in the repeat runs; inconclusive means weak or mixed curves; inactive means no such curve, though single readings can be large; an effect the other way counts as inactive or inconclusive; further: on the % scale 0 is the no-effect control and ±100 the full control effect). Conditions: ARE-bla HepG2 viability, CellTiter-Glo ATP luminescence, 16 h; max response: stronger effect = lower value. The procedure, abridged: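 ARE-bla HepG2 cells (2,000/well) rested 5 hrs at 37C/5% CO2, then exposed to compounds in DMSO for 16 hrs. Viability was read in the same wells as intracellular ATP by luminescence, 30 min at room temperature after reagent addition.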

The nature of assay [17]: qHTS assay for cell viability of the p53RE-bla HCT-116 cell line (AID 743292; active means well fitted curve in the direction sought with a large enough effect; inconclusive means small, poorly fitted or top-dose-only effect, or another doubt; inactive means no such curve, though single readings can be large; an effect the other way counts as inactive or inconclusive; further: on the % scale 0 is the no-effect control and ±100 the full control effect; nearly all actives have a fitted effect of over 55% in size). The procedure, abridged: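 Viability of compound-treated p53RE-bla HCT-116 cells is taken from ATP-dependent luciferase luminescence. Treatment lasts 16 h at 37 C after a 5 h settling period; detection follows 30 min at room temperature.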
The target of assay [18] is Nuclear receptor subfamily 1 group I member 2 (Rattus norvegicus) (UniProt Q9R1A7). Description: qHTS assay for small molecule activators of the rat pregnane X receptor (rPXR) signaling pathway (AID 651751; call rule not given here; further: 0% is about no effect). Particulars: rPXR reporter cells, luciferase (One-Glo), 24 h.
Sequence of Nuclear receptor subfamily 1 group I member 2 (Rattus norvegicus) (Q9R1A7 whole entry, looked up): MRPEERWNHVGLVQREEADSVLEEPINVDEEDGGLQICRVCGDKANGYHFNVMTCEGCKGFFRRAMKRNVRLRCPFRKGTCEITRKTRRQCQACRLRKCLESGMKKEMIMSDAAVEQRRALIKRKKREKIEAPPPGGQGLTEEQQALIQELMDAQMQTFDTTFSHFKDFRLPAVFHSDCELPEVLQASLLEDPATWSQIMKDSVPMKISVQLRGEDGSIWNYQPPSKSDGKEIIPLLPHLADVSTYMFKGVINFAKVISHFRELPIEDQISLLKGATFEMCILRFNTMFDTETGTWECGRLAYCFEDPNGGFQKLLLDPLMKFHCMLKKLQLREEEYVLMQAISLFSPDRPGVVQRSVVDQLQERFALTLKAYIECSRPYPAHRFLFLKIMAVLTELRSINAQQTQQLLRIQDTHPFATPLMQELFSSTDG
Assay [19] concerns the target Peroxisome proliferator-activated receptor delta (Homo sapiens) (UniProt Q03181). Description: qHTS assay for small molecule agonists of peroxisome proliferator-activated receptor delta signaling (AID 588534).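 Further: 0% = DMSO basal wells and 100% = positive control agonist at 10 µM.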 The procedure, abridged: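 Agonist-mode beta-lactamase reporter readout (CCF4 dye, 2 h at RT) after 18 h at 37 °C exposure to a titration; Hill-equation fitting gave EC50 and maximal response.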

Assay [20] can be described thus: qHTS assay for cell viability of HEK293 cells (AID 743288; active means well fitted curve in the direction sought with a large enough effect; inconclusive means small, poorly fitted or top-dose-only effect, or another doubt; inactive means no such curve, though single readings can be large; an effect the other way counts as inactive or inconclusive; further: on the % scale 0 is the no-effect control and ±100 the full control effect; nearly all actives have a fitted effect of over 50% in size). Conditions: ATP luminescence (CellTiter-Glo), 18 h; max response: stronger effect = lower value. Put shortly: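 ATP luminescence (CellTiter-Glo) reports metabolically competent cell number after parental HEK293 cells, 2,000/well, were treated with DMSO-dissolved compounds for 18 h at 37 C; reagent incubation 30 min, room temperature.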

The structures appear in SMILES notation. Where “and” joins values, the source holds several entries; their conditions need not be identical. Equal entries are not always repeated. Calls of active or inactive are those of the source. Unless noted, the call rests on the fitted dose curve.

Sequence of Peroxisome proliferator-activated receptor alpha (Homo sapiens) (Q07869 whole entry, looked up): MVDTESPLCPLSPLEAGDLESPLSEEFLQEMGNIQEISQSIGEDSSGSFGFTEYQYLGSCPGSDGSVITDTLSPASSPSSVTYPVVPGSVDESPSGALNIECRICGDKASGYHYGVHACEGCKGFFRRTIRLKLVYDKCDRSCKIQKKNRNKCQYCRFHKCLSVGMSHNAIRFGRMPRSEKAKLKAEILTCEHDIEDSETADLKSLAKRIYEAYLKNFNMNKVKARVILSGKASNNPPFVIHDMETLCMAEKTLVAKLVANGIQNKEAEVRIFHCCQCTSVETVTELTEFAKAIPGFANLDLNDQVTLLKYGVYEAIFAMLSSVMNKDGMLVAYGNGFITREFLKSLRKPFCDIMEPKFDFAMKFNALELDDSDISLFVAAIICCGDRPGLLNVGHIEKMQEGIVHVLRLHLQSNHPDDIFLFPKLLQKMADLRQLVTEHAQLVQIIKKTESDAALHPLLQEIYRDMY
Sequence of Vitamin D3 receptor (Homo sapiens) (P11473 whole entry, looked up): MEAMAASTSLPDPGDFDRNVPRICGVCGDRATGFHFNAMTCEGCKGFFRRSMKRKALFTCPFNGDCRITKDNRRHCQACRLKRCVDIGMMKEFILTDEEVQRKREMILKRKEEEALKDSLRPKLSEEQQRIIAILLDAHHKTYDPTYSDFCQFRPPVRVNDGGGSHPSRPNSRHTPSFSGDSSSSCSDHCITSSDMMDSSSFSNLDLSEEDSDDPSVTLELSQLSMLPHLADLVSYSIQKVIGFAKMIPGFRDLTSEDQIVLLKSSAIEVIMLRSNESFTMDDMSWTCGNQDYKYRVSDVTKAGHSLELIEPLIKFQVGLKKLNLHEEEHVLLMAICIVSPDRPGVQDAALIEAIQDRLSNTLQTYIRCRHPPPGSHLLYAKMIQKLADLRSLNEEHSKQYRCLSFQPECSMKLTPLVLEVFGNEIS
Sequence of Peroxisome proliferator-activated receptor gamma (Homo sapiens) (P37231 whole entry, looked up): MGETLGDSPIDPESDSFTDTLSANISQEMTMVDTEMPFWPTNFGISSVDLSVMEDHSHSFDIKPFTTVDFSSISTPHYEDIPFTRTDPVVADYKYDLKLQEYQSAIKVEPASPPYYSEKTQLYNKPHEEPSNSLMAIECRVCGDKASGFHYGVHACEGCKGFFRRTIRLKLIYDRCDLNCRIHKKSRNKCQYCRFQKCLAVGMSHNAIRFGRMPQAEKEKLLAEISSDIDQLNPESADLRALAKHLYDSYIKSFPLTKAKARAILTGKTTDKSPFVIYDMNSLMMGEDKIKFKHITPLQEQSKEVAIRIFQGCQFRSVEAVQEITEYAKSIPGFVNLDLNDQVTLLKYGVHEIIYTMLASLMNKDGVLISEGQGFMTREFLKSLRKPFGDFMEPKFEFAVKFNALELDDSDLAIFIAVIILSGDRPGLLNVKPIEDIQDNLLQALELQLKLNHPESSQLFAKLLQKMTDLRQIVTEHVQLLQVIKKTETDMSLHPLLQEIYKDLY
Sequence of Peroxisome proliferator-activated receptor delta (Homo sapiens) (Q03181 whole entry, looked up): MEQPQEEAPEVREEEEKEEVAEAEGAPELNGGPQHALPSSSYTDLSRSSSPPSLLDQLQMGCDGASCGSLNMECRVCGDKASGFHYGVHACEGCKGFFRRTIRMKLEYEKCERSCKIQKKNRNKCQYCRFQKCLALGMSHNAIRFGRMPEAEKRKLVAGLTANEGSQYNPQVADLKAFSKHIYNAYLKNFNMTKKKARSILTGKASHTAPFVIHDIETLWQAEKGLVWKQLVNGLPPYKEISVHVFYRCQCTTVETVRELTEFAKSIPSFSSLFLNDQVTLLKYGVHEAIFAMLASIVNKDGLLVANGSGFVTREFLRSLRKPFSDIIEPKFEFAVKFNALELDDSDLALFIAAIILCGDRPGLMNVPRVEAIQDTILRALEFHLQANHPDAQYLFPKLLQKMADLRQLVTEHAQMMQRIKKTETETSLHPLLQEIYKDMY

Turning to `COc1ccc(C(O)(c2cncnc2)C2CC2)cc1` (configuration not stated), the Potency result in assay [1], in [2], in [3], in assay [4], in [5] and in [7] was “inactive” each time. Besides, the Potency result in assay [8], in [15] and in [17] was “inactive” in each case. Besides, in assay [6], the compound was called inactive. Besides, the max response in [9] was 8.99%; in assay [10], 1.16% (inactive); in assay [14], -2.81% (inactive); in assay [16], -13.4% (inactive); in assay [18], 3.59% (inactive). Also, the activity change % (negative = inhibition) in assay [11] is -4.75% (inactive). Also, the activation in assay [12] is -2.74% (inactive); in assay [13], -0.591% (inactive).
As for `C=CC(=O)OCC(CO)(COC(=O)C=C)COC(=O)C=C`, the Potency in [1] is 7.94 µM [inconclusive] (active); in assay [5], 7.08 µM (active); in assay [15], 16.8 µM (active) and 12.2 µM (active). In [2], the Potency result was “inactive”. In addition, the call in assay [6] was inactive. Moreover, the max response in assay [9] was -17.9%; in assay [16] it was -24.9% (inactive).
`CCCCC(CC)C(=O)Cl` (configuration not stated): the Potency result in assay [1], in assay [2], in assay [3], in [4], in [7] and in assay [8] was “inactive” each time. The Potency entry in assay [15] and in [17] was “inactive” each time. Further, the call in [19] was inactive. Further, the max response in [9] was -9.74%; in assay [10], 2.12% (inactive); in [14], -0.947% (inactive); in assay [16], -2.12% (inactive); in assay [20] it was -4.59% (inactive); in [18] it was -0.98% (inactive). Also, the activity change % (negative = inhibition) in assay [11] is 0.279% (inactive). In addition, in assay [13], the activation was 0.633% (inactive).
As for `CCOP(OCC)OCC`, the Potency result in [1], in [2], in [3], in assay [4], in assay [7] and in [8] was “inactive” each time. For the same compound, the Potency entry in assay [15] and in assay [17] was “inactive” throughout. Besides, the max response in assay [9] is -5.06%; in assay [10] it was -9.86% (inactive); in assay [14], -2.48% (inactive); in assay [16] it was -4.24% (inactive); in assay [20], 0.538% (inactive); in assay [18], 0.674% (inactive). The activity change % (negative = inhibition) in assay [11] was 9.21% (inactive). In addition, the activation is 0.684% (inactive) in [12] and 1.72% (inactive) in assay [13].
Consider `Clc1ccc(C(Cl)(Cl)Cl)cc1`, for which the Potency result in assay [1], in assay [2], in [3], in [7], in assay [8] and in assay [15] was “inactive” each time. Moreover, the Potency result in assay [17] is “inactive”. Besides, the max response in [9] was -19.4%; in [10], -3.2% (inactive); in assay [14], -0.649% (inactive); in [16], -2.36% (inactive); in [20], -0.236% (inactive); in assay [18] it was 2.13% (inactive). Further, the activity change % (negative = inhibition) in assay [11] is -0.364% (inactive). In addition, the activation in assay [12] was -4.01% (inactive); in assay [13], 0.701% (inactive).
For `CCOc1ccc(C(C)(C)COCc2cccc(Oc3ccccc3)c2)cc1`, the Potency entry in [1], in assay [2], in assay [3], in assay [4], in assay [5] and in [8] was “inactive” throughout. Besides, in assay [15], the Potency entry is “inactive”. Also, the outcome in assay [19] and in assay [6] was inactive. The max response in assay [9] was -7.02%; in assay [10], -7.6% (inactive); in assay [14], -1.64% (inactive); in [16] it was -4.24% (inactive); in [20], -6.28% (inactive). The activity change % (negative = inhibition) in assay [11] was 2.33% (inactive). Moreover, the activation in assay [12] was -0.0413% (inactive); in assay [13], 1.55% (inactive).
